Experimental data: PubChem BioAssay (NCATS)
Records with an inconclusive call do not appear. Activity calls are given as the source filed them. Calls follow the shape of the dose curve; as a rule, active = well fitted cell-killing curve with a large enough effect; inconclusive = small, poorly fitted or top-dose-only effect, or effect the other way; inactive = flat fitted curve, though single readings scatter.

test system: Hek293T; assay: Primary qHTS to identify gynecologic anti-cancer compounds using libraries of approved drugs and bioactive compounds (AID 1345084); conditions: Gynecologic cancer cell panel viability, ATPlite luminescence, 48 h, control line for the selectivity index; series mostly up to 57.5 µM; activity change, negative = cytotoxicity: at the top concentration; also: nearly all actives have a fitted effect of over 55% in size
How it was run: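 Cells, 1,000 per well, plated 16 h, then exposed 48 h at 37 C to compounds. Viability by ATPlite luminescence after 15 min at room temperature.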
% is scaled to controls: 0 for no effect and ±100 for the full control effect; potency is read from the fitted curve at half-maximal effect.

Row | Structure (SMILES) | activity change, negative = cytotoxicity | Potency
1 | Cc1ccnn1-c1ccc(C(=O)N2CCN(S(=O)(=O)c3ccc(Cl)c(C(F)(F)F)c3)CC2)cc1 | 1.25% (inactive) | 
2 | O=C(Cc1c(F)cccc1F)Nc1cc(OCc2ccc(Cl)cc2)ccn1 | -3.06% (inactive) | 
3 | CCN(c1cc(-c2ccc(CN3CCOCC3)cc2)cc(C(=O)NCc2c(C)cc(C)[nH]c2=O)c1C)C1CCOCC1 | 6.65% (inactive) | 
4 | C/C=C(/C)C(=O)O[C@@H]1C[C@@H](OC(=O)CC(C)C)C2(C)C3C(=O)C=C(C)C2C3C1(C)C (some centres undefined) | -2.85% [at 25.3 µM] (inactive) | 
5 | CCOc1cc(C(C)(C)C)ccc1C1=NC(C)(c2ccc(Cl)cc2)C(C)(c2ccc(Cl)cc2)N1C(=O)N1CCN(CCCS(C)(=O)=O)CC1 (centres undefined) | -18.8% (inactive) | 
6 | COc1ccc(S(=O)(=O)N2CCC[C@H]2C(=O)Nc2cc(C)cc(C)c2)cc1 | 9.53% (inactive) | 
7 | COc1cccc(-c2cc(F)ccc2C2Cc3nc(N)nc(C)c3C(=O)N2)n1 (centres undefined) |  | 0.282 µM (active)
8 | CN(C)C(=O)Nc1cc(-c2ccccc2)ccc1N(C)C | -9.65% (inactive) | 
9 | COc1ccc(NC(=O)c2ccc(C(=N)N(C)C)cc2)c(C(=O)Nc2ccc(Cl)cn2)c1 | 1.29% (inactive) | 
10 | COc1cc(O)c2c(c1)/C=C/C[C@H](O)[C@H](O)C(=O)/C=C\C[C@H](C)OC2=O |  | 15.8 µM (active)
11 | CC(C)c1cc(-c2ccc(F)c3ccccc23)nc(N)n1 | 2.27% (inactive) | 
12 | CNc1cccc(CCOc2ccc3c(c2)CN(CC(F)(F)F)C(=O)[C@H](CC(=O)O)C3)n1 | -24.4% (inactive) | 
13 | OC[C@H]1O[C@@H](OC/C=C/c2ccc(O)cc2)[C@H](O)[C@@H](O)[C@@H]1O | -4.78% [at 38.5 µM] (inactive) | 
14 | Cn1ccc(NC(=O)c2cc(Oc3ccc(C(=O)N4CCC4)c(F)c3)c3c(c2)OC(C)(C)C3)n1 | 4.41% (inactive) | 
15 | COc1ccc2nc3n[nH]c(C)c3c(NCCOCCO)c2c1 | -7.18% (inactive) | 
16 | C=C(C(=O)OC[C@H]1O[C@@H](OC(=O)/C=C/c2ccccc2)[C@H](O)[C@@H](O)[C@@H]1O)C(O)CO (some centres undefined) | -0.707% [at 25.3 µM] (inactive) | 
17 | COc1ccccc1C(=O)Nc1cc2c(cc1N1CCCC1)n(C)c(=O)n2C | -0.7% (inactive) | 

Row | Structure (SMILES) | activity change, negative = cytotoxicity | Potency
18 | Clc1cccc(COc2cncc(N3CCNCC3)n2)c1 | -7.06% (inactive) | 
19 | CCOc1cn(-c2ccc(F)cc2C)nc1C(=O)Nc1ccc(Oc2ccnc3cc(OC)c(OC)cc23)c(F)c1 | -3.24% (inactive) | 
20 | O=C(Nc1ccccc1Br)NC1CCN(c2ccc(C(F)(F)F)cn2)C1 (centres undefined) | 3.08% (inactive) | 
21 | C=CC(C)(O)CC/C=C(/C)COC(=O)C(C)C1CCC(C)(C=C)O1 (centres undefined) | -22% [at 38.5 µM] (inactive) | 
22 | Cc1noc(C)c1-c1cc(O)cc(C(O)c2ccccc2)c1 (centres undefined) | -24.1% (inactive) | 
23 | COc1cccc(NCCC2(c3ccccc3)CC(C)(C)OC(C)(C)C2)c1 | -7.33% (inactive) | 
24 | Cc1c(OCc2cccc(-c3ccc(C(=O)O)cc3)c2)cc2c(c1C)C(=O)C(C1CCCC1)C2 (centres undefined) | 2.39% (inactive) | 
25 | CC1(NC(=O)c2ccc(C#Cc3cccc(F)c3)cn2)COC1 | -4.45% (inactive) | 
26 | O=C(NCCN1CCC(n2c(=O)[nH]c3ccccc32)CC1)c1cc2cc(F)ccc2[nH]1 | 3.4% (inactive) | 
27 | CCN(Cc1cc(Nc2nc(C)cn3c(-c4cn[nH]c4)cnc23)sn1)C(C)(C)CO |  | 3.55 µM (active)
28 | CCN1CCC[C@@H]1CNC(=O)c1ccc2c(c1)NC(=O)c1cccc(C)c1S2 | 4.68% (inactive) | 
29 | O=C(CNC(=O)c1cccc(C(F)(F)F)c1)N[C@@H]1CCN(Cc2ccc(Cl)cc2)C1 | 3.04% (inactive) | 
30 | CC(=O)NC(C)c1cnc(-c2cnc(Oc3ccc(OC(C)C)cc3)s2)s1 (centres undefined) | -17.6% (inactive) | 
31 | O=C(NNc1nc2cc(F)ccc2n2cccc12)c1cnccn1 |  | 3.55 µM (active)
32 | C[C@@H](Nc1ncnc2[nH]c(-c3ccc(O)cc3)cc12)c1ccccc1 | -12.4% (inactive) | 
33 | CC1=CC2/C=C(\C)CCC3OC(C)(C)OC3CCC(=O)C23C(=O)NC(CC(C)C)C3C1C (centres undefined) | -13.9% [at 25.3 µM] (inactive) | 
34 | CC1(CO)CC2C(O)C3=C(CC(C)(O)C2C1)C(=O)OC3 (centres undefined) | -0.702% (inactive) | 
